In PubChem BioAssay (EPA / NIEHS):
Inconclusive results are not listed. Activity calls are given as the source filed them. How the source made its calls: active means hit-call score of the fitted dose curve at least 0.9, where 1 is the maximum; inconclusive means response in the unintended direction; inactive means score below 0.9.

assay: Tanguay_ZF_120hpf_JAW_legacy: (Legacy) Oregon State University Tanguay Lab 120 Hour Post-fertilization zebrafish Assay for Jaw Malformation (AID 2283638)
Procedure, shortened: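 Binary jaw-malformation call at 120 hpf by brightfield microscopy. Embryos (Tropical 5D strain, chorion removed at 4 hpf) were dosed statically at 6 hpf, one per well, at 28C with 0.64% DMSO. Embryos that died were not scored.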

Structure (SMILES)	outcome
CCCCCCC(C=O)=Cc1ccccc1	inactive
COC(=O)CCC(=O)OC	inactive
O=C1c2c(O)cccc2Cc2cccc(O)c21	inactive
Oc1ccc(O)cc1	inactive
CC(N)=O	inactive
CSc1ccc(Oc2ccc(S(N)(=O)=O)cc2CN(C)C)cc1C	inactive
CCCCC(CC)CO (stereo not drawn)	inactive
CC(=O)O[C@]1(C(C)=O)CC[C@H]2[C@@H]3C=C(Cl)C4=CC(=O)[C@@H]5C[C@@H]5[C@]4(C)[C@H]3CC[C@@]21C	inactive

assay: Tanguay_ZF_120hpf_OTIC_legacy: (Legacy) Oregon State University Tanguay Lab 120 Hour Post-fertilization zebrafish Assay for Otic Vesicle Malformation (AID 2283639)
Procedure, shortened: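 Embryos from 5D wild-type adults exposed in plates; DMSO 0.64% v/v final. Sealed, light-protected, 28C, static to 120 hpf. Otic vesicle malformation recorded as binary endpoint; gain-of-signal fitted vs DMSO.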

Structure (SMILES)	outcome	AC50
CC(C)(O)c1ccc(CNC(=O)c2cccnc2Oc2ccc(F)cc2)cc1	inactive	
Cc1cn([C@H]2C=C[C@@H](CO)O2)c(=O)[nH]c1=O	inactive	
COC(=O)[C@H]1[C@H]2C[C@@H]3c4[nH]c5cc(OC)ccc5c4CCN3C[C@H]2C[C@@H](OC(=O)c2cc(OC)c(OC)c(OC)c2)[C@@H]1OC	inactive	
NC=O	inactive	
CC(=O)O	inactive	
CC1=C(C)S(=O)(=O)CCS1(=O)=O	inactive	
OCC(CO)n1cnc(-c2ccc(F)cc2)c1-c1ccnc(Oc2ccccc2)n1	inactive	
NCCOCCOCCN	inactive	
Cc1cc(SC2=C(O)C[C@@](CCc3ccc(N)cc3)(C(C)C)OC2=O)c(C(C)(C)C)cc1CO	inactive	
C#CC(O)C(CC)CCCC (stereo not drawn)	inactive	
O=C(O)c1cccnc1	inactive	
O=C(NS(=O)(=O)/C=C/c1cccs1)c1ccc(F)cc1Br	inactive	
Nc1nc(Cl)nc2c1ncn2[C@H]1C[C@H](O)[C@@H](CO)O1	inactive	
C/C=C/c1ccc(OC)cc1	inactive	
C=CCc1ccc(OC)c(OC)c1	inactive	
COc1ccc(OC(F)(F)F)cc1CN[C@H]1CCCN[C@H]1c1ccccc1	inactive	
CC(C)(C)c1ccccc1	inactive	
S=c1[nH]c2ccccc2s1		11.2 µM (active)
CC(C)c1cccc(C(C)C)c1NC(=O)NS(=O)(=O)c1cc(C(C)(C)O)co1	inactive	
CC1(C)C(=O)NC(=O)N1CO	inactive	
COC(=O)CCCC(=O)OC	inactive	
CC(=O)[C@@]1(O)CC[C@H]2[C@@H]3CCC4=CC(=O)CC[C@]4(C)[C@H]3CC[C@@]21C	inactive	
CCCCCCC(C=O)=Cc1ccccc1	inactive	
COC(=O)CCC(=O)OC	inactive	
O=C1c2c(O)cccc2Cc2cccc(O)c21	inactive	
Oc1ccc(O)cc1	inactive	
CC(N)=O	inactive	
CSc1ccc(Oc2ccc(S(N)(=O)=O)cc2CN(C)C)cc1C	inactive	
CCCCC(CC)CO (stereo not drawn)	inactive	
CC(=O)O[C@]1(C(C)=O)CC[C@H]2[C@@H]3C=C(Cl)C4=CC(=O)[C@@H]5C[C@@H]5[C@]4(C)[C@H]3CC[C@@]21C	inactive	

assay: Tanguay_ZF_120hpf_PE_legacy: (Legacy) Oregon State University Tanguay Lab 120 Hour Post-fertilization zebrafish Assay for Pericardial Edema (AID 2283640);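 on AC50: potency for increased incidence of pericardial edema versus DMSO baseline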
Procedure, shortened: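 Scoring was binary, by brightfield microscopy at 120 hpf, and skipped where mortality occurred. Wild-type embryos were kept under sealed, foil-covered static exposure at 28C in 0.64% (vol/vol) DMSO.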

Structure (SMILES)	outcome	AC50
CC(C)(O)c1ccc(CNC(=O)c2cccnc2Oc2ccc(F)cc2)cc1	inactive	
Cc1cn([C@H]2C=C[C@@H](CO)O2)c(=O)[nH]c1=O	inactive	
COC(=O)[C@H]1[C@H]2C[C@@H]3c4[nH]c5cc(OC)ccc5c4CCN3C[C@H]2C[C@@H](OC(=O)c2cc(OC)c(OC)c(OC)c2)[C@@H]1OC	inactive	
NC=O	inactive	
CC(=O)O	inactive	
CC1=C(C)S(=O)(=O)CCS1(=O)=O	inactive	
OCC(CO)n1cnc(-c2ccc(F)cc2)c1-c1ccnc(Oc2ccccc2)n1	inactive	
NCCOCCOCCN	inactive	
Cc1cc(SC2=C(O)C[C@@](CCc3ccc(N)cc3)(C(C)C)OC2=O)c(C(C)(C)C)cc1CO	inactive	
C#CC(O)C(CC)CCCC (stereo not drawn)	inactive	
O=C(O)c1cccnc1	inactive	
O=C(NS(=O)(=O)/C=C/c1cccs1)c1ccc(F)cc1Br	inactive	
Nc1nc(Cl)nc2c1ncn2[C@H]1C[C@H](O)[C@@H](CO)O1	inactive	
C/C=C/c1ccc(OC)cc1	inactive	
C=CCc1ccc(OC)c(OC)c1	inactive	
COc1ccc(OC(F)(F)F)cc1CN[C@H]1CCCN[C@H]1c1ccccc1	inactive	
CC(C)(C)c1ccccc1	inactive	
S=c1[nH]c2ccccc2s1		37.6 µM (active)
CC(C)c1cccc(C(C)C)c1NC(=O)NS(=O)(=O)c1cc(C(C)(C)O)co1	inactive	
CC1(C)C(=O)NC(=O)N1CO	inactive	
COC(=O)CCCC(=O)OC	inactive	
CC(=O)[C@@]1(O)CC[C@H]2[C@@H]3CCC4=CC(=O)CC[C@]4(C)[C@H]3CC[C@@]21C	inactive	
CCCCCCC(C=O)=Cc1ccccc1	inactive	
COC(=O)CCC(=O)OC	inactive	
O=C1c2c(O)cccc2Cc2cccc(O)c21	inactive	
Oc1ccc(O)cc1	inactive	
CC(N)=O	inactive	
CSc1ccc(Oc2ccc(S(N)(=O)=O)cc2CN(C)C)cc1C	inactive	
CCCCC(CC)CO (stereo not drawn)	inactive	
CC(=O)O[C@]1(C(C)=O)CC[C@H]2[C@@H]3C=C(Cl)C4=CC(=O)[C@@H]5C[C@@H]5[C@]4(C)[C@H]3CC[C@@]21C	inactive	

assay: Tanguay_ZF_120hpf_BRAI_legacy: (Legacy) Oregon State University Tanguay Lab 120 Hour Post-fertilization zebrafish Assay for Brain Malformation (AID 2283641)
Procedure, shortened: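 Binary brightfield scoring of brain malformation at 120 hpf in Tropical 5D larvae held under static exposure at 28C (0.64% v/v DMSO), non-mortality endpoints skipped if dead. Positive control: 5uM trimethyltin chloride; fit versus DMSO.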

Structure (SMILES)	outcome	AC50
CC(C)(O)c1ccc(CNC(=O)c2cccnc2Oc2ccc(F)cc2)cc1	inactive	
Cc1cn([C@H]2C=C[C@@H](CO)O2)c(=O)[nH]c1=O	inactive	
COC(=O)[C@H]1[C@H]2C[C@@H]3c4[nH]c5cc(OC)ccc5c4CCN3C[C@H]2C[C@@H](OC(=O)c2cc(OC)c(OC)c(OC)c2)[C@@H]1OC	inactive	
NC=O	inactive	
CC(=O)O	inactive	
CC1=C(C)S(=O)(=O)CCS1(=O)=O	inactive	
OCC(CO)n1cnc(-c2ccc(F)cc2)c1-c1ccnc(Oc2ccccc2)n1	inactive	
NCCOCCOCCN	inactive	
Cc1cc(SC2=C(O)C[C@@](CCc3ccc(N)cc3)(C(C)C)OC2=O)c(C(C)(C)C)cc1CO	inactive	
C#CC(O)C(CC)CCCC (stereo not drawn)	inactive	
O=C(O)c1cccnc1	inactive	
O=C(NS(=O)(=O)/C=C/c1cccs1)c1ccc(F)cc1Br	inactive	
Nc1nc(Cl)nc2c1ncn2[C@H]1C[C@H](O)[C@@H](CO)O1	inactive	
C/C=C/c1ccc(OC)cc1	inactive	
C=CCc1ccc(OC)c(OC)c1	inactive	
COc1ccc(OC(F)(F)F)cc1CN[C@H]1CCCN[C@H]1c1ccccc1	inactive	
CC(C)(C)c1ccccc1	inactive	
S=c1[nH]c2ccccc2s1		40.7 µM (active)
CC(C)c1cccc(C(C)C)c1NC(=O)NS(=O)(=O)c1cc(C(C)(C)O)co1	inactive	
CC1(C)C(=O)NC(=O)N1CO	inactive	
COC(=O)CCCC(=O)OC	inactive	
CC(=O)[C@@]1(O)CC[C@H]2[C@@H]3CCC4=CC(=O)CC[C@]4(C)[C@H]3CC[C@@]21C	inactive	
CCCCCCC(C=O)=Cc1ccccc1	inactive	
COC(=O)CCC(=O)OC	inactive	
O=C1c2c(O)cccc2Cc2cccc(O)c21	inactive	
Oc1ccc(O)cc1	inactive	
CC(N)=O	inactive	
CSc1ccc(Oc2ccc(S(N)(=O)=O)cc2CN(C)C)cc1C	inactive	
CCCCC(CC)CO (stereo not drawn)	inactive	
CC(=O)O[C@]1(C(C)=O)CC[C@H]2[C@@H]3C=C(Cl)C4=CC(=O)[C@@H]5C[C@@H]5[C@]4(C)[C@H]3CC[C@@]21C	inactive	
